The values below come from the OligoGym collection.
Also: reference of the scale not given here.

One assay has as its target FANCG. Description: pooled miR-30 sensor sort-seq; sequence = guide strand. The note with it: shRNA.
In turn, TACCTCAATGAGAAACTGCGGG displayed a sensor-assay potency score (higher = more potent) of -0.383.
Still for that read-out and setting: the result for TTGGGCACCCAGTTGAACCCAG reads -0.577; that for TTTTCTGGCATCTTCCCACAGC, -0.807; that for TAAGTGTCTCGATTACCTGGGC, -0.142.
Still for that read-out and setting: the result for TAAATTCACTAATTGCCACTTT reads 0.314.
Still for that read-out and setting: the result for TAGCTTTCTAGGTACAGGGGGA reads -0.426; that for TAGGCTCCGCTGGATATCCTGG, -1.03; that for TTGCAGACTATGGAGGAGCCCT, -1.08.
TACACCTGGACCAACACAGGCC came in with a sensor-assay potency score (higher = more potent) of 0.254.
Still for that read-out and setting: the result for TTGGCCTGTCGAACGAGCCGGT reads -0.452.
On the same count and under the same terms, the result for TGTGTCTCCAGCACTCTCTCTA reads 0.116; that for TACAACAGTGCTCTCTGTGGAT, -0.172.
On the same count and under the same terms, the result for ATAGCTTTCTAGGTACAGGGGG reads 0.363.
For TGCTGTGTACACCTGGACCAAC, the sensor-assay potency score (higher = more potent) is -1.61.
Take TAGCAGCTCCAGACTCTCCAGC: the sensor-assay potency score (higher = more potent) is -0.96.
The same measure, in the same setting: under TTCTACCTCAATGAGAAACTGC stands -0.153; under AGTAAGTGTCTCGATTACCTGG, -1.17.
On the same count and under the same terms, under AAGTACAACAGTGCTCTCTGTG stands 0.113; under TTGGGTAGCAGAGATGATGTGC, 0.442.

Another assay concerns the target FANCL. The assay is described as above. To be noted: shRNA.
In turn, TTACCTAATGCAATTCTGCGTG displayed a sensor-assay potency score (higher = more potent) of -0.355.
Same read-out and setting: under TTCTGCAGGATACTTTGCCTTC stands -0.558; under TAAGGTGGAAGTCTCTTCCCTG, 0.0592.
On the same count and under the same terms, the result for TTATGGAAACATTATTACCTAA reads -1.18; that for TTAGTGAAGAGACAAACGCAGA, -1.17.
Same read-out and setting: the result for TTAGTGATTCTATTGCTGCCAA reads 0.323.
In the case of TAGATCAGGAGAGTGCTGCATT, the sensor-assay potency score (higher = more potent) is -0.0519.
Still for that read-out and setting: under TAAAACTCTGTCTACTAGTTAG stands -1.39; under TTCTCTGTTGTACTATTCGATG, -1.72; under TAATAATCTTGCATTCTTCAGT, -0.383.
Same read-out and setting: under TACAATATGGACATTCACCAAA stands -0.784.
Take TAATCTTGCATTCTTCAGTTGT: the sensor-assay potency score (higher = more potent) is 0.333.

The target in another assay is FASN. Described as above. To be noted: shRNA.
TAGAGGTGCTGAGCCAGCGGGC showed a sensor-assay potency score (higher = more potent) of -1.55.
TAGGTGGGGATGCTGAGCCGGG showed a sensor-assay potency score (higher = more potent) of -1.21.
Same read-out and setting: the result for TTCTCTGACACCTCGAAGGCAC reads -0.474; that for ATAGGTGACTTCCAGCAGCAGC, -1.01; that for TTGATGATCAGGTCCACGGCGG, 0.0156.
Still for that read-out and setting: under TAGTAGACCGTGCAGAGCTGGG stands -0.853; under TTGAGCTGAAGCCTGCAGGCAG, -0.315; under TTGGAGAGCAGCACACACCGGA, -0.273.
The same measure, in the same setting: the result for TTCAGGAAGATAGCCATGCCGA reads -1.28.
